Screening data: PubChem BioAssay, National Center for Advancing Translational Sciences (NCATS)
TSHR antagonist = human thyrotropin receptor antagonism. P16473. TSHR-expressing cells, TSH-stimulated cAMP HTRF, 2 h; hits give low values. activity change, negative = inhibition, % at 11.5 µM. 330,000 tested, 0.2% active;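 active means activity change below a set negative limit, meaning inhibition stronger than a set level, cut at about -70% in these data; inconclusive means activity change between two set negative limits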
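TSHR-expressing cells, 200/well, pre-treated with compound, then stimulated with EC80 TSH (4nM final) for 2 hours at 37 deg C. cAMP measured by competitive HTRF: anti-cAMP cryptate antibody in lysis buffer plus cAMP-d2, read after 30 minutes at room temperature.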
ELG1 repair inh = ELG1-dependent DNA repair inhibition; HEK293T ELG1-luciferase reporter, luminescence, 16 h; DNA damage induced by 5-fluorouridine; Potency, µM (doses to about 46.1 µM), without a hit: at the top dose activity change, negative = inhibition, hits mostly inhibitors; 330,000 tested, 2.3% active; AID 504467; further: potency means the concentration at half of the fitted maximal effect; nearly all actives have a fitted effect of over 55% in size
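HEK293T cells expressing luciferase-tagged ELG1 (2,000/well) received 5-Fluorouridine plus compound or DMSO for 16 hr at 37 °C. Luciferase was read by ONE-Glo luminescence after 30 min at room temperature.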
Gal4-VP16 FLuc = counter-screen for ROR gamma inhibitors: Gal4-VP16 reporter; Drosophila S2 Gal4-VP16 UAS-luciferase, luminescence, 20 h; Potency, µM (highest dose often 53.6 µM), inactives show at the top dose activity, negative = inhibition, hits mostly inhibitors; 310,000 tested, 3.5% active; AID 2546;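 further: Gal4-VP16 expression switched on by copper sulfate through the metallothionein promoter; potency means the concentration at half of the fitted maximal effect; nearly all actives have a fitted effect of over 50% in size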
B2AR arrestin = beta2AR (human) beta-arrestin recruitment activity; beta-arrestin recruitment to beta2AR, cell-based reporter; 330,000 tested, 0.02% active; Potency, µM (top dose mostly 46.1 µM), for inactives: at the highest dose activation, usual class: activators; P07550; AID 492947;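 further: potency means the concentration at half of the fitted maximal effect; 0% = DMSO controls and full agonism = EC100 isoproterenol or metaproterenol; nearly all actives have a fitted effect of over 65% in size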
Target sequence (P07550 whole entry, looked up): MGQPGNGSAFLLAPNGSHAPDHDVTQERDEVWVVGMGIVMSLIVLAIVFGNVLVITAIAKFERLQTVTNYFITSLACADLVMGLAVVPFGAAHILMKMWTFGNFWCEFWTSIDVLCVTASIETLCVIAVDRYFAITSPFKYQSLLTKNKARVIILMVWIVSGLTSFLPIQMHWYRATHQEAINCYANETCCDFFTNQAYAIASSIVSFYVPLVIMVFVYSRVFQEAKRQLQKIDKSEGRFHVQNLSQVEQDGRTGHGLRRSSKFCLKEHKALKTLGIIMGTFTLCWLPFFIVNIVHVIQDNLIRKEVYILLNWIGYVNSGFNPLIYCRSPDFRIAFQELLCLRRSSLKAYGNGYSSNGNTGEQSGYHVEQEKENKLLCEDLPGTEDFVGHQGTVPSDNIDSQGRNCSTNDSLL
RORg inh = ROR gamma (mouse) transcription inhibition; P51450; Drosophila S2 Gal4-RORgamma UAS-luciferase reporter, 20 h; Potency, µM (titrated, usually from 53.6 µM), for inactives: top-dose activity change, negative = inhibition, most hits filed as inhibitors; 310,000 tested, 5.4% active; AID 2551; further: potency means the concentration at half of the fitted maximal effect; nearly all actives have a fitted effect of over 60% in size
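Using a luciferase readout, inhibitors were identified by reduced reporter activity in Drosophila cells coexpressing a copper-inducible Gal4–ROR gamma fusion and UAS-driven Photinus luciferase, incubated 20 hr after 700 uM copper sulfate.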
Starred values were filed as active, the others as inactive; ? = inconclusive; . = no result shown; [ ] = remark or other dose. Hits are enriched below; roughly 7.5% of the tested compounds scored in any of these assays. Unless noted, the call rests on the fitted dose curve; in most records, active means well fitted curve in the direction sought with a large enough effect; inconclusive means small, poorly fitted or top-dose-only effect, or another doubt; inactive means no such curve, though single readings can be large; an effect the other way counts as inactive or inconclusive. Unless noted, on the % scale 0 is the no-effect control and ±100 the full control effect.

SMILES	TSHR antagonist	ELG1 repair inh	Gal4-VP16 FLuc	B2AR arrestin	RORg inh
CN(Cc1nccs1)C(=O)c1cc(COc2cccc3cnccc23)on1	-44	?	13µM*	0%	-34%
CC(C)c1ccc(/C=C/C(=O)NC2=NCCS2)cc1	-2	?	?	0%	8.9µM*
COC(=O)c1c(C)oc2ccc(N(C(=O)c3ccncc3)S(=O)(=O)c3ccc(C)cc3)cc12	-11	-12%	7.1µM*	0%	-39%
Cc1cc(C(=O)N/N=C/c2cccnc2)n[nH]1	8	24%	-10%	0%	4%
O=C(Cn1ncc(Cl)c(Cl)c1=O)c1ccc(Cl)cc1	-23	?	-66%	0%	?
CCCn1c(-c2ccc(F)cc2)nc2c(NC3CCN(Cc4ccccc4)CC3)nc(C)nc21	.	.	-16%	.	?
Cc1ccnc(NC(=S)NC(=O)/C=C/c2ccco2)c1	-8	?	1.8µM*	0%	7.1µM*
CC(C)(C)c1ccccc1OCC(=O)Nc1ncn[nH]1	-18	3%	?	-3%	11µM*
Cn1c(N)nc2nc(CCc3ccccc3)c(=O)[nH]c2c1=O	2	8%	5%	2%	14%
CN1CCN(C(=S)c2cn(Cc3ccc(Br)cc3)c3ccccc23)CC1	-6	-23%	-8%	-1%	25µM*
O=C(CO)N/N=C/c1c2ccccc2cc2ccccc12	-7	4%	0%	0%	-15%
O=C(CS(=O)(=O)c1ccc(F)cc1)Nc1nnc(-c2cccs2)o1	6	?	.	1%	.
Oc1ccc2ccccc2c1N=Nc1ccccn1	-10	?	?	0%	0.28µM*
COc1ccc(CCNC(=O)CS(=O)(=O)c2cn(CC(=O)N(C(C)C)C(C)C)c3ccccc23)cc1OC	1	0%	4%	0%	-6%
O=C1[C@H]2[C@H]3[C@H](O)[C@H](O)C/C(=N/OC[C@@H](O)COCc4ccco4)[C@H]3CC[C@@H]2C(=O)N1C[C@@H]1CCCO1	.	.	2%[10 µM]	.	-5%[10 µM]
Cc1nnc(NC(=O)c2sc3nc(-c4cccs4)cc(C(F)(F)F)c3c2N)s1	-22	?	?	0%	4µM*
CCOC(=O)CC1CCCCN1C(=O)c1cc(COc2cccc3cnccc23)on1 (stereo unspecified)	?	?	4µM*	0%	?
COc1ccc(-c2nc3cnc(N(C)C)nc3n(C3CC3)c2=O)cc1	.	.	-1%	.	-5%
CC(/C=N/NC(=O)c1nnn(-c2nonc2N)c1CN(C)C)=C\c1ccco1	9	-2%	2%	-1%	9%
CN(C)Cc1ccccc1-c1nccc(NC2CC2)n1	.	.	2%	.	4%
CC(=O)c1c(N2CCN(Cc3ccccc3)CC2)nc(=S)n(-c2ccccc2)c1C	-3	3%	4%	0%	0%
O=C1C2C3C=CC(CNS(=O)(=O)c4ccccc4[N+](=O)[O-])(O3)C2C(=O)N1c1ccccc1 (stereo unspecified)	0	-19%	11µM*	0%	?
CC(Sc1nnc(Cc2ccccc2)o1)C(=O)NC1(C#N)CCCCC1 (stereo unspecified)	.	9%	.	0%	.
COCCN(C(=S)Nc1c(C)cccc1C)C(C)c1cccs1 (stereo unspecified)	6	-25%	?	0%	?
Oc1ccc(COCc2ccc(F)cc2)c2cccnc12	-8	.	.	?	.
CCc1c(C(=O)NNC(=S)NCC2CCCO2)csc1C (stereo unspecified)	11	-6%	?	-3%	?
